Measurements: PMC4336329 (PLoS ONE, 2015)
The whole screen tested about 310,000 compounds, of which about 14,000 (4.5%) showed an effect of 50% or more. The effect is printed as a negative number. For the sample, strong results were picked, then their nearest neighbours and some compounds at random.

Each compound was assayed against human ether-à-go-go-related gene (hERG) potassium channel (human, UniProt Q12809) (assay: primary screen, population patch clamp on CHO cells stably expressing hERG; higher = less effect of the substance).
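Further: peak tail current of the secondary pulse compared with the same well before compound.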

Sequence of human ether-à-go-go-related gene (hERG) potassium channel (Q12809 whole entry, looked up): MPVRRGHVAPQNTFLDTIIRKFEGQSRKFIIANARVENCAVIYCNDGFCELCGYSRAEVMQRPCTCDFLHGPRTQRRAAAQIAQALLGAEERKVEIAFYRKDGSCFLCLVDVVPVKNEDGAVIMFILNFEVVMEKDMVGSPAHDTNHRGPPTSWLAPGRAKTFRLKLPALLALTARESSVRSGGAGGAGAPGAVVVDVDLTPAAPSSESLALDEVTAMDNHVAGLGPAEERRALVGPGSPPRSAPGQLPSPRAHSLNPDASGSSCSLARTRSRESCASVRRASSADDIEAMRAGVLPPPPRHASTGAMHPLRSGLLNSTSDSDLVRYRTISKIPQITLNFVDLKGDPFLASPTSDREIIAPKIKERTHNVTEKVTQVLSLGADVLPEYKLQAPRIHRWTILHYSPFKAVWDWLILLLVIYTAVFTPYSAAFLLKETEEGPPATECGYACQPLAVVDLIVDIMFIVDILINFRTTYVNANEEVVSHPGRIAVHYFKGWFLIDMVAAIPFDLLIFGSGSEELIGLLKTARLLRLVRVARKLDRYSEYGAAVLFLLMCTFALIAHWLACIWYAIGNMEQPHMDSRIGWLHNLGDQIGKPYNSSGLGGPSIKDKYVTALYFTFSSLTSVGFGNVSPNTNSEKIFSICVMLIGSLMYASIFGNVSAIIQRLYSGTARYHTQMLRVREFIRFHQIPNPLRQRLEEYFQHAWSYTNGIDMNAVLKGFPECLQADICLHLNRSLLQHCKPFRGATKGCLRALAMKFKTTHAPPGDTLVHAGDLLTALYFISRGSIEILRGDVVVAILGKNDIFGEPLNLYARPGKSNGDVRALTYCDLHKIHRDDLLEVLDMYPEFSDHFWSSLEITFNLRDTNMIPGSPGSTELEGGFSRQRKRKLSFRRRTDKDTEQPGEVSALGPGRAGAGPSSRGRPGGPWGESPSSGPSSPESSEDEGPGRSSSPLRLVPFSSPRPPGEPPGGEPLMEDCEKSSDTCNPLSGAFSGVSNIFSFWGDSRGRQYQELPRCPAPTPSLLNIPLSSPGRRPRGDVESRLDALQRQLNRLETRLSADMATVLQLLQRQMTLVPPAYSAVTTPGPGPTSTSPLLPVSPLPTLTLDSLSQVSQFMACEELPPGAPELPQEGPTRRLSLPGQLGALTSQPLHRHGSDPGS

Point of comparison: `CCC1(CC)NC(=O)N(CC(=O)OC(C)C(=O)Nc2ccccc2OC)C1=O` (stereo not shown), “hERG current change (%, negative = inhibition) at 10uM” value 32.3%. Against it:
- CCC1(CC)NC(=O)N(CC(=O)OC(C)C(=O)Nc2ccc(Cl)cn2)C1=O (stereo not shown) — lower, -51.7%
- CCC1(CC)NC(=O)N(CC(=O)OC(C)C(=O)Nc2ccc(NC(C)=O)cc2)C1=O (stereo not shown) — lower, 3.1%
- Cc1ccc(C)c(S(=O)(=O)N2CCN(CC(=O)Nc3sccc3C#N)CC2)c1 — lower, -57.7%
- N#Cc1ccsc1NC(=O)CN1CCN(c2ccccc2O)CC1 — lower, -4.95%
- CC(=O)N1CCN(CC(=O)Nc2sccc2C#N)CC1 — lower, 17.8%
- N#Cc1ccsc1NC(=O)CN1CCN(S(=O)(=O)c2ccccc2C(F)(F)F)CC1 — lower, -56.9%
- N#Cc1ccsc1NC(=O)CN1CCCCCC1 — lower, -3.42%
- N#Cc1ccsc1NC(=O)CN1CCN(S(=O)(=O)c2cc(Cl)ccc2Cl)CC1 — lower, -32%
- COC(=O)C1=C2c3[nH]c4ccccc4c3CCN2C(=O)CC1 — lower, -23.1%
- O=C(CN1CCOCC1)NCc1ccccc1 — lower, 17.4%
- C=C(C)COc1ccc(-c2[nH]ncc2-c2ccc(OC)c(OC)c2)c(O)c1 — lower, -0.891%
- Cc1cc(C)c(NC(=O)CN(C)C(C)C(=O)N2CCc3ccccc32)c(C)c1 (stereo not shown) — lower, -50.3%
- CC(C(=O)N1CCc2ccccc21)N(C)CC(=O)Nc1ccc(F)cc1 (stereo not shown) — lower, -47.9%
- CC(C(=O)N1CCc2ccccc21)N(C)CC(=O)Nc1ccccc1Cl (stereo not shown) — lower, -29.2%
- CCOC(=O)c1c(C)nc(-c2ccccc2)nc1N — lower, 7.25%
- CCCCC(=O)N1C/C=C\[C@H](c2ccc(OC)cc2)N(Cc2ccc(F)cc2)C(=O)[C@@H]1C — lower, -68.6%
- CCCCC(=O)N1C/C=C\C(c2ccc(OC)cc2)N(Cc2ccc(F)cc2)C(=O)[C@H]1Cc1ccccc1 (stereo partly shown) — lower, 7.51%
- COc1ccc([C@H]2/C=C\CN(C(=O)CC(C)(C)C)[C@@H](C)C(=O)N2Cc2ccc(F)cc2)cc1 — lower, -17.4%
- CN(CCNC(=O)C1CCN(S(=O)(=O)c2cnc[nH]2)CC1)Cc1ccccc1 — lower, 12.6%
- O=C(CCC1CCCCC1)Nc1ccccc1O — lower, 3.23%
- Cc1ccc(CN2CCN(Cc3ccc4cc(F)ccc4n3)CC2CCO)o1 (stereo not shown) — lower, -30.6%
- CC(=O)Nc1ccc2nc(CN3CCN(Cc4ccc(F)cc4)C(CCO)C3)ccc2c1 (stereo not shown) — lower, -28.8%
- COc1ccc(CN2CCN(Cc3ccon3)CC2CCO)c(C)c1C (stereo not shown) — lower, -37.3%
- COc1ccc(CN2CCN(Cc3ccc4cc(F)ccc4n3)CC2CCO)c(C)c1C (stereo not shown) — lower, -63.7%
- COc1cccc(CN2CCN(Cc3ccc4c(NC(C)=O)cccc4n3)CC2CCO)c1 (stereo not shown) — lower, 5.13%
- COc1cc(CN2CCN(Cc3ccc4cc(F)ccc4n3)CC2CCO)cc(OC)c1 (stereo not shown) — lower, -64.4%
- CCOc1ccc(CN2CCN(Cc3ccc4cc(F)ccc4n3)CC2CCO)cc1 (stereo not shown) — lower, -75.7%
- COc1ccc(-c2csc3nc(C)nc(N4CCCCC4)c23)cc1OC — lower, -7.85%
- CC(C)C1Cc2c(sc3c2c(=O)n(Cc2ccccc2)c2nncn32)CO1 (stereo not shown) — lower, -11%
- COc1ccc(N2C(=O)CC(N3CCN(S(=O)(=O)c4cc(C)ccc4C)CC3)C2=O)cc1 (stereo not shown) — lower, -6.8%
- CC12C=CC3(O1)C(C(=O)N1CCCOC13)C2C(=O)O (stereo not shown) — lower, -2.54%
- CCc1ccc(CN(C(=O)c2cc3ccccc3oc2=O)C2CCS(=O)(=O)C2)cc1 (stereo not shown) — lower, -56.5%
- Cc1cc(C)cc(N(C(=O)c2cc3ccccc3oc2=O)C2C=CS(=O)(=O)C2)c1 (stereo not shown) — lower, -55.4%
- CN(C)c1ccc(CN(C(=O)c2cc3ccccc3oc2=O)C2CCS(=O)(=O)C2)cc1 (stereo not shown) — lower, -11.8%
- COc1ccc(CN(C(=O)c2cc3ccccc3oc2=O)C2CCS(=O)(=O)C2)cc1 (stereo not shown) — lower, -18.9%
- CC(C)c1ccc(CN(C(=O)c2cc3ccccc3oc2=O)C2CCS(=O)(=O)C2)cc1 (stereo not shown) — lower, -62%
- O=C(c1cc2ccccc2oc1=O)N(Cc1ccccc1)C1CCS(=O)(=O)C1 (stereo not shown) — lower, -12.2%
- Cc1ccc(N(C(=O)c2cc3ccccc3oc2=O)C2C=CS(=O)(=O)C2)cc1 (stereo not shown) — lower, -6.15%
- Cc1ccc(CN(C(=O)c2cc3ccccc3oc2=O)C2CCS(=O)(=O)C2)cc1 (stereo not shown) — lower, -34%
- O=C(c1cc2ccccc2oc1=O)N(c1ccccc1)C1C=CS(=O)(=O)C1 (stereo not shown) — lower, 2.29%
- CC1(C)CC(=O)C=C(Nc2ccc3c(c2)CCC3)C1 — lower, -2.73%
- O=C(Nc1ccccc1)NC1CCN(Cc2nnnn2C2CCCCC2)CC1 — lower, -29.2%
- CCN1CCN(C(=O)c2ccc(CS(=O)Cc3ccc(C)cc3)o2)CC1 (stereo not shown) — lower, 11%
- O=C(O)C1CCCC2CN3CCc4c([nH]c5ccccc45)C3C(O)C21 (stereo not shown) — lower, 13.7%
- Cc1ccc(N(C(=O)CNC(=O)c2ccco2)C(C(=O)NC2CCCC2)c2ccncc2)c(C)c1 (stereo not shown) — lower, 14.6%
- CCOc1ccc(NS(=O)(=O)c2ccc(NC(=O)C3CCCO3)cc2)cc1 (stereo not shown) — lower, 20.7%
- C/C(=N\NC(=S)NCc1ccccc1)c1ccc2ccccc2c1 — lower, 15.9%
- CN(C)CCCNc1ccc(-c2n[nH]c(=O)c3ccccc23)cc1[N+](=O)[O-] — lower, 1.1%
- COc1ccc(CC2(CO)CCN(Cc3ccc4c(c3)CCO4)CC2)cc1 — lower, -65.7%
- OCC1(CCc2ccccc2)CCN(Cc2ccc3nsnc3c2)CC1 — lower, -77.7%
- COc1ccc(C(=O)NCc2ccc3c(c2)CCO3)cc1 — lower, 7.15%
- O=C(c1cnsn1)N1CCC(CO)(Cc2ccc(Cl)cc2)CC1 — lower, -43.7%
- OCC1(Cc2ccccc2C(F)(F)F)CCN(Cc2ccc3c(c2)CCO3)CC1 — lower, -28.7%
- COc1ccc(CC2(CO)CCN(Cc3nc(C(C)C)cs3)CC2)cc1 — lower, -48.4%
- OCCC1CN(Cc2ccc3nsnc3c2)CCN1C1CCCC1 (stereo not shown) — lower, -25%
- COc1ccc(CC2(CO)CCN(Cc3ccc4nsnc4c3)CC2)cc1 — lower, -58.9%
- OCC1(Cc2ccc(Cl)cc2)CCN(Cc2ccc3nsnc3c2)CC1 — lower, -61.5%
- CC(NS(=O)(=O)c1ccc(F)cc1)C(=O)Nc1ccc2c(c1)OCCO2 (stereo not shown) — lower, 13.2%
- CCOC(=O)c1ccc(N2C(=O)c3n[nH]c(C)c3C2c2ccco2)cc1 (stereo not shown) — lower, -5.29%
- Cc1ncoc1C(=O)N1CCCC(CCC(=O)NCc2ccccc2F)C1 (stereo not shown) — lower, -6.93%
- N#Cc1nc(COc2cccc(Cl)c2)oc1N1CCN(c2ccccc2)CC1 — lower, -4.18%
- COCCNC(=O)/C(C#N)=C/c1ccc(O)c([N+](=O)[O-])c1 — lower, 14.7%
- CC(CS(=O)(=O)c1ccc2c(c1)NC(=O)CS2)C(=O)NCc1ccccc1Cl (stereo not shown) — lower, -0.823%
- COC(=O)c1ccc(C)c(NC(=O)c2ccc(CN3CCc4ccccc4C3)cc2)c1 — lower, 6.57%
- CCOC(=O)N1CCN(C(=O)c2cc(COc3ccc(F)cc3F)on2)CC1 — lower, -17.1%
- CC(Oc1ccc(-c2ccccc2)c(F)c1)c1ccn(S(=O)(=O)c2ccc(F)cc2)n1 (stereo not shown) — lower, 16%
- COc1ccccc1-c1ccc(Nc2cccc(C(F)(F)F)c2)nn1 — lower, 15.4%
- Cc1cccc(Cn2c(SCCN3CCCCC3)nc3c2c(=O)[nH]c(=O)n3C)c1 — lower, -79.1%
- Cn1c(=O)[nH]c(=O)c2c1nc(SCCN1CCCCC1)n2Cc1ccccc1 — lower, -78.9%
- CCCSc1nc2c(c(=O)[nH]c(=O)n2C)n1Cc1ccccc1 — lower, -17.4%
- COCCSc1nc2c(c(=O)[nH]c(=O)n2C)n1Cc1cccc(C)c1 — lower, -45.6%
- Cn1c(=O)[nH]c(=O)c2c1nc(SCCO)n2CCCc1ccccc1 — lower, -4.68%
- Cn1c(=O)[nH]c(=O)c2c1nc(SCC(=O)O)n2Cc1ccccc1 — lower, -5.45%
- Cc1ccc(Cn2c(SCCN3CCCCC3)nc3c2c(=O)[nH]c(=O)n3C)cc1 — lower, -74.1%
- Cc1ccc(Cn2c(N3CCCCCC3)nc3c2c(=O)[nH]c(=O)n3C)cc1 — lower, 0.362%
- Cn1c(=O)[nH]c(=O)c2c1nc(SCCN1CCCCC1)n2CCCc1ccccc1 — lower, -69%
- Cn1c(=O)[nH]c(=O)c2c1nc(SCCN1CCOCC1)n2CCCc1ccccc1 — lower, -46.9%
- Cc1ccc(Cn2c(SCC(C)C)nc3c2c(=O)[nH]c(=O)n3C)cc1 — lower, 4.21%
- Cc1cccc(Cn2c(SCC(=O)Nc3ccccc3)nc3c2c(=O)[nH]c(=O)n3C)c1 — lower, -30.2%
- Cn1c(-c2ccc(Cl)nc2)nc2cc(Cl)ccc21 — lower, -9.09%
- CC(C)CNC(=O)C1Nc2ccccc2C2C=CCC12 (stereo not shown) — lower, -6.43%
- COc1cccc(N(CC(=O)N/N=C(\C)c2cccs2)S(C)(=O)=O)c1 — lower, 6.58%
- Cc1cc(NS(=O)(=O)c2ccc(NC(=O)N[C@H](C(=O)O)C(C)C)cc2)no1 — lower, 29.3%
- CCN(CC)C(=S)NC(=O)Cc1ccccc1 — lower, 16.1%
